Screening data: PubChem, several laboratories
The list is not random: actives were taken first. Their share in the collection is about 2.4%.
TNF necrop inh = TNF-alpha cell death inhibition in Jurkat FADD-/- cells; Jurkat FADD-/- TNF necroptosis rescue, ATP luminescence, 24 h; 0 = TNF only, 100 = no-TNF cells; activation (protection from cell death), % at 10 µM; 220,000 tested, 0.068% active;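 active means activation, meaning protection from cell death, of at least 50% relative to plate controls; inactive means activation below 50%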;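 further: necroptosis triggered by 40 ng/mL TNF-alpha added together with compound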
MCL1 BIM primary = MCL1-BIM-BH3 interaction inhibition (human); Q07820; AID 2057; GST-MCL1 / FITC-Bim-BH3 fluorescence polarization; inhibition, % at 10.9 µM; 320,000 tested, 0.68% active;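 active means inhibition above the mean inhibition of all tested compounds plus 3 SD, set per campaign, cut at about 40% in these data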;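 further: higher means more loss of mP so more displacement of Bim peptide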
Target sequence (Q07820 whole entry, looked up): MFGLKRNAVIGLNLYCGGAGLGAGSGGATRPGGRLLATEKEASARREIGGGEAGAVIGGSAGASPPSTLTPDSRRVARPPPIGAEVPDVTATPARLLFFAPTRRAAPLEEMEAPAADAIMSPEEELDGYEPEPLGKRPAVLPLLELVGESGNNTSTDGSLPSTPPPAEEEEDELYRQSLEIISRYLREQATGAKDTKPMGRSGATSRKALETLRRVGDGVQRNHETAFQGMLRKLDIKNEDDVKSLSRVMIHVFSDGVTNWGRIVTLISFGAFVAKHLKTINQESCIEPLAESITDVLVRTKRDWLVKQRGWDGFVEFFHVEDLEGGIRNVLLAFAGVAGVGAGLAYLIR
Mcl1-Bid inh = disrupts binding of human Mcl-1 to Bid peptide. inhibition, % at 21.7 µM. Q07820. 220,000 tested, 0.97% active. TR-FRET Mcl-1/Bid-Dy647 peptide binding, 1536-well. AID 1021;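 active means compounds that cut the binding signal by more than half at the single screening dose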;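 further: His-tagged Mcl-1 with europium anti-His antibody binding Bid BH3 peptide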
L929 necroptosis = L929 zVAD cell death inhibition. 220,000 tested, 0.38% active. L929 zVAD necroptosis rescue, ATP luminescence, 24 h; with zVAD 60 µM. viability rescue, % at 10 µM;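 active means activation, scaled between plate controls, above about 75%, limit read from the data; inactive means activation under that limit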
Mcl-1 Bim block = disrupts Bim peptide binding to human Mcl-1. AID 1009. Bead-based flow cytometry, Bim peptide-Mcl-1 binding. Q07820. inhibition, % at 10 µM. 190,000 tested, 0.1% active; in the data active means inhibition above about 40%
Mcl1-Noxa inh = Mcl-1/Noxa interaction inhibition; Q07820; TR-FRET Mcl-1/Noxa peptide binding, 2 h; inhibition, % at 21.7 µM; 220,000 tested, 1.5% active;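 active means compounds that cut the protein-peptide binding signal by more than 50% relative to plate controls in a single-dose test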;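 further: His-tagged Mcl-1 with rhodamine Noxa BH3 peptide and terbium anti-His antibody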
A number is an active result.

NC(=S)N/N=C/c1cccc(O)c1O was read as TNF necrop inh inactive, MCL1 BIM primary inactive, Mcl1-Bid inh inactive, L929 necroptosis inactive, Mcl-1 Bim block inactive and Mcl1-Noxa inh inactive.
Cc1cc(C)cc(NS(=O)(=O)c2ccc3[nH]cc(C(=O)NCc4ccco4)c(=O)c3c2)c1 was read as TNF necrop inh inactive, MCL1 BIM primary inactive, Mcl1-Bid inh inactive, L929 necroptosis inactive, Mcl-1 Bim block inactive and Mcl1-Noxa inh inactive.
CN(C(=S)Oc1ccc(C(=O)Nc2ccccc2)cc1)c1ccccc1 was read as TNF necrop inh inactive, MCL1 BIM primary inactive, Mcl1-Bid inh inactive, L929 necroptosis inactive, Mcl-1 Bim block inactive and Mcl1-Noxa inh inactive.
For Cc1csc(NC(=O)C2COc3ccccc3O2)n1 (stereo not drawn) the results were TNF necrop inh inactive, MCL1 BIM primary inactive, Mcl1-Bid inh inactive, L929 necroptosis inactive, Mcl-1 Bim block inactive and Mcl1-Noxa inh inactive.
`O=C(Nc1ccc(N2CCN(C(=O)c3ccccc3F)CC2)cc1)c1cncc(Br)c1` gave MCL1 BIM primary inactive.
For COc1cc(N=Nc2cccc(S(N)(=O)=O)c2)c2ccccc2c1N the results were TNF necrop inh inactive, MCL1 BIM primary inactive, Mcl1-Bid inh inactive, L929 necroptosis inactive and Mcl1-Noxa inh 66.9.
For O=C(CCc1ccc(S(=O)(=O)N2CCOCC2)cc1)N/N=C/c1ccc(F)cc1F the results were TNF necrop inh inactive, MCL1 BIM primary inactive, Mcl1-Bid inh inactive, L929 necroptosis inactive, Mcl-1 Bim block inactive and Mcl1-Noxa inh inactive.
Screening COc1ccc(N2CCN(Cc3nc(-c4ccc(Cl)cc4Cl)no3)CC2)cc1 returned TNF necrop inh inactive, MCL1 BIM primary inactive, Mcl1-Bid inh inactive, L929 necroptosis inactive, Mcl-1 Bim block inactive and Mcl1-Noxa inh 56.
NNc1nc2c(-c3ccc(Cl)cc3)nnn2c2ccccc12 was read as TNF necrop inh inactive, MCL1 BIM primary inactive, Mcl1-Bid inh inactive, L929 necroptosis inactive, Mcl-1 Bim block inactive and Mcl1-Noxa inh 68.
`Cc1ccc(NC(=O)CCn2cccc2)cc1C` gave TNF necrop inh inactive, MCL1 BIM primary inactive, Mcl1-Bid inh 60, L929 necroptosis inactive, Mcl-1 Bim block inactive and Mcl1-Noxa inh inactive.
For COC(=O)CCC(=O)OC1(C)C(=O)C2=CN(CCCCO)C(c3ccc(OC)cc3)=CC2=C(Br)C1=O (stereo not drawn) the results were MCL1 BIM primary 40.
Screening C=C(C)C(=O)Nc1cccc(C2=NOC3(C2)C[C@@H](C(N)=O)N(C(=O)c2ccc(OC)cc2)C3)c1 (stereo partly drawn) returned TNF necrop inh inactive, MCL1 BIM primary inactive, Mcl1-Bid inh inactive, L929 necroptosis inactive and Mcl1-Noxa inh 69.
COc1ccccc1NC(=O)CCN1C(=O)C2CC=CCC2C1=O (stereo not drawn) was read as MCL1 BIM primary inactive.
Nc1c2c(nc3ccccc13)N(C1CCCCC1)CC2 was read as MCL1 BIM primary inactive, Mcl1-Bid inh inactive, Mcl-1 Bim block inactive and Mcl1-Noxa inh inactive.
Screening COc1ccccc1-n1cnc2cc(NC(=O)c3ccco3)ccc21 returned TNF necrop inh inactive, MCL1 BIM primary inactive, Mcl1-Bid inh inactive, L929 necroptosis inactive, Mcl-1 Bim block inactive and Mcl1-Noxa inh inactive.
Screening COc1cc(CNc2ncnc3c2[nH]c2ccc(C)cc23)cc(OC)c1 returned TNF necrop inh inactive, MCL1 BIM primary inactive, Mcl1-Bid inh inactive, L929 necroptosis inactive and Mcl1-Noxa inh inactive.
For O=C(NCCN1C(=O)S/C(=C\c2ccc(Cl)c(Cl)c2)C1=O)c1ccc2c(c1)C(=O)N(Cc1ccncc1)C2=O the results were TNF necrop inh inactive, MCL1 BIM primary inactive, Mcl1-Bid inh 50.7, L929 necroptosis inactive, Mcl-1 Bim block inactive and Mcl1-Noxa inh 71.1.
For Cc1ccccc1NC(=O)CSc1n[nH]c(-c2ccco2)n1 the results were TNF necrop inh inactive, MCL1 BIM primary inactive, Mcl1-Bid inh inactive, L929 necroptosis inactive, Mcl-1 Bim block inactive and Mcl1-Noxa inh inactive.
For CCC1c2ccc(C)n2CCN1C(=O)Nc1ccccc1C(=O)OC (stereo not drawn) the results were TNF necrop inh inactive, MCL1 BIM primary 44, Mcl1-Bid inh inactive, L929 necroptosis inactive, Mcl-1 Bim block inactive and Mcl1-Noxa inh inactive.
`CN(CC(=O)N(C)CC(=O)Nc1c(Cl)cccc1Cl)Cc1ccc(Br)s1` gave MCL1 BIM primary inactive.
For O=C(c1ccc2ccccc2c1)N1CCN(c2ccc(O)cc2)CC1 the results were TNF necrop inh inactive, MCL1 BIM primary inactive, Mcl1-Bid inh inactive, L929 necroptosis inactive, Mcl-1 Bim block inactive and Mcl1-Noxa inh 53.
CC(=O)c1ccc(-n2nnnc2SCC(=O)Nc2sc(C)c(C)c2C#N)cc1 was read as TNF necrop inh inactive, MCL1 BIM primary inactive, Mcl1-Bid inh 57, L929 necroptosis inactive, Mcl-1 Bim block inactive and Mcl1-Noxa inh 65.
For COc1cc(/C=N/NC(=O)c2ccc(CSc3nc4ccccc4[nH]3)cc2)ccc1O the results were TNF necrop inh inactive, MCL1 BIM primary inactive, Mcl1-Bid inh inactive, L929 necroptosis inactive, Mcl-1 Bim block inactive and Mcl1-Noxa inh 61.6.
`COc1cc(/C=N/NC(=O)C(=O)NCc2ccco2)cc(Br)c1O` gave TNF necrop inh inactive, MCL1 BIM primary inactive, Mcl1-Bid inh inactive, L929 necroptosis inactive and Mcl1-Noxa inh 56.
For Cc1cc(C)nc(CCNC(=O)c2cc(COc3c(C)cccc3C)on2)n1 the results were MCL1 BIM primary inactive.
For Cc1cccc(C)c1OCc1cc(C(=O)N2CCNC(=O)C2)no1 the results were MCL1 BIM primary inactive.
Cc1ccccc1NC(=O)c1c(C)[nH]c(=S)c(C#N)c1-c1ccc(Cl)cc1 was read as TNF necrop inh inactive, MCL1 BIM primary inactive, Mcl1-Bid inh 71.3, L929 necroptosis inactive and Mcl1-Noxa inh inactive.
`C/C(=N/O)c1ccc2c(c1)OCCOCCOc1cc(/C(C)=N/O)ccc1OCCOCCO2` gave TNF necrop inh inactive, MCL1 BIM primary inactive, Mcl1-Bid inh inactive, Mcl-1 Bim block inactive and Mcl1-Noxa inh 59.
C=CC(C)(C)O[C@@H]1O[C@H](CO)[C@@H](O)[C@H](O)[C@H]1O was read as MCL1 BIM primary inactive.
For CCOc1ccc(OCC)c(NC(=O)CN2CCN(c3cccc(C)c3)CC2)c1 the results were TNF necrop inh inactive, MCL1 BIM primary inactive, Mcl1-Bid inh inactive, L929 necroptosis inactive, Mcl-1 Bim block inactive and Mcl1-Noxa inh inactive.
Screening COc1ccc(S(=O)(=O)NCC(c2ccc3c(c2)OCO3)N2CCN(c3ccccc3)CC2)cc1 (stereo not drawn) returned MCL1 BIM primary inactive.
`COc1ccccc1NC(=O)CSc1nnc(CC(=O)Nc2ccccc2F)n1C` gave MCL1 BIM primary inactive.
For CCOc1ccccc1NC(=O)CN(C)S(=O)(=O)c1cccc2nsnc12 the results were TNF necrop inh inactive, MCL1 BIM primary inactive, Mcl1-Bid inh 88, L929 necroptosis inactive, Mcl-1 Bim block inactive and Mcl1-Noxa inh inactive.
Cc1nc(NC(=O)c2ccco2)sc1-c1csc(Nc2ccc(Cl)cc2Cl)n1 was read as TNF necrop inh inactive, MCL1 BIM primary inactive, Mcl1-Bid inh 87, L929 necroptosis inactive, Mcl-1 Bim block inactive and Mcl1-Noxa inh 100.
O=C(COC(=O)c1ccc2c(c1)C(=O)N(Cc1ccncc1)C2=O)Nc1ccccc1[N+](=O)[O-] was read as TNF necrop inh inactive, MCL1 BIM primary inactive, Mcl1-Bid inh inactive, L929 necroptosis inactive, Mcl-1 Bim block inactive and Mcl1-Noxa inh 83.1.
